From PubChem
KCNQ2 block – KCNQ2 (rat) channel inhibition; O88943; CHO-K1 KCNQ2, FluxOR thallium flux, 20 min; hits give low values; B-score at 10 µM; 310,000 tested, 1.1% active;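 active means fluorescence ratio B-score at most minus 3 library SDs, with starting brightness B-score within 2 library SDs, cut at about -5.5 in these data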
KCNQ2 enhance – enhances the rat KCNQ2 potassium channel; CHO-K1 KCNQ2, FluxOR thallium flux fluorescence; hits give high values; B-score at 10 µM; 310,000 tested, 0.54% active; AID 2239;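 active means fluorescence ratio B-score at least 3 SD of library B-scores, with initial fluorescence B-score within 3 of them, cut at about 5.3 in these data; same plate scores as AID 2156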;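 further: B-score of peak minus minimum over baseline fluorescence ratio after K+ and Tl+ stimulus; positive B-score means potentiation of KCNQ2 with more thallium influx and brighter signal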
Kir21 conf inh – confirmation of mouse Kir2.1 potassium channel inhibitors; shares compounds with KCNQ2 enhance; Kir2.1-expressing cells, FluxOR thallium flux fluorescence; hits give low values; Tl flux remaining, % of negative control (hits give low values), % at 10 µM; 2,300 tested, 41% active; AID 2032;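 active means Primary-screen hit whose thallium flux fell at least 3 control SD below untreated wells in both duplicates, with normal baseline fluorescence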;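 further: 0% = blank wells without stimulus and 100% = stimulated no-compound controls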
Target sequence (P35561 whole entry, looked up): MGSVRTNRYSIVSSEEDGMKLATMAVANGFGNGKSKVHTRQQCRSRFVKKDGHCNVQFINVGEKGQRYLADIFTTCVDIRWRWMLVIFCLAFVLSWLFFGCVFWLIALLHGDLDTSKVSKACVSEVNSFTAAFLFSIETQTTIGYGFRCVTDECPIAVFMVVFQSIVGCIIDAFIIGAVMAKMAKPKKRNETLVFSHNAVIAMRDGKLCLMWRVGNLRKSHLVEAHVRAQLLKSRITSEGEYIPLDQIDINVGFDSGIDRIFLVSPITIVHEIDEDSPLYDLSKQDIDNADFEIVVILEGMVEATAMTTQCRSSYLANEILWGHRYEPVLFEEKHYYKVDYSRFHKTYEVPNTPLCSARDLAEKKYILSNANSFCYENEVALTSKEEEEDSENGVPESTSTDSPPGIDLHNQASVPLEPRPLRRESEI
HEK293 ctr – parental HEK293 activity in Kir2.1 inhibitor counter-screen | shares compounds with KCNQ2 enhance | parental HEK293 cells, FluxOR thallium flux fluorescence; 0% = unstimulated blank wells | FluxOR signal as % of negative control (100 = no effect), % at 10 µM | 2,300 tested, 19% active;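 active means dye signal at least 3 control SD above or below untreated wells in both duplicates, raw fluorescence within 3, either direction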;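 further: percent is based on the flux ratio of peak minus minimum fluorescence over baseline F0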
CHO-K1 ctr – counter-screen for KCNQ2 potentiators: effect in parental CHO-K1 cells | 1,200 tested, 43% active | shares compounds with KCNQ2 enhance | activity increase over 3SD of controls, % at 10 µM | FluxOR thallium flux fluorescence; zero = vehicle mean+3SD, 100% = vehicle-minus-blank window;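 active means signal rise of at least 3 SD above the untreated control mean, in both duplicate wells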;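 further: counter screen of KCNQ2 potentiator hits so any rise reflects channel-independent effects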
KCNQ1 sel pot – tests whether KCNQ2 potentiators also act on human KCNQ1; CHO KCNQ1 stable, FluxOR thallium flux fluorescence; beyond 3SD, as % of vehicle-control signal; shares compounds with KCNQ2 enhance; activation over 3SD threshold, % at 10 µM; 1,200 tested, 28% active;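 active means fluorescence ratio rise of at least 3 SD of vehicle wells above their mean, in both replicate wells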;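 further: 0% = vehicle mean plus 3 SD and 100% = vehicle minus unstimulated blank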
KCNQ2 pot confirm – confirmation of rat KCNQ2 potassium channel potentiators; AID 2287; CHO-KCNQ2 cells, FluxOR thallium flux fluorescence; shares compounds with KCNQ2 enhance; 1,200 tested, 68% active; potentiation, less the hit threshold, % at 10 µM;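 active means fluorescence ratio rising 3 SD or more over the vehicle control mean in both replicates, plus primary screen hit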;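 further: peak minus minimum thallium fluorescence divided by baseline after K/Tl stimulus; 0% = vehicle mean plus 3 SD and 100% = vehicle minus unstimulated blank difference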
Kir21 spec – mouse Kir2.1 off-target activity of KCNQ2 potentiators; activity over 3SD threshold, % at 10 µM; HEK293 Kir2.1, FluxOR thallium flux fluorescence; 1,200 tested, 2% active; shares compounds with KCNQ2 enhance;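 active means fluorescence ratio rise of at least 3 SD above the vehicle-control mean, seen in both replicates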;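 further: 0% = vehicle mean plus 3 SD and 100% = vehicle minus no-stimulus blank window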
KCNQ2 W236L MoA – potentiates the retigabine-insensitive rat KCNQ2 W236L mutant channel. shares compounds with KCNQ2 enhance. CHO KCNQ2-W236L, automated patch clamp current. current increase over 3SD of negative controls (%), hits give high values, % at 25 µM. 940 tested, 10% active. AID 2558;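 active means current increase at least 3 SD of the untreated controls above them in both duplicate recordings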
* marks the source's active call; other numbers are inactive results; i = inactive; · = no result given. Shown are actives, neighbours in structure and some others; about 1.6% of the full set was active somewhere.

SMILES	KCNQ2 block	KCNQ2 enhance	Kir21 conf inh	HEK293 ctr	others
COc1ccc(OC)c(S(=O)(=O)n2ccnc2C(C)C)c1	i	0.63	·	·
COc1ccc(-c2nnn(CC(=O)N(CC3CCCO3)C(C(=O)NC(C)(C)C)c3ccco3)n2)cc1OC (centres undefined)	i	·	·	·
CC(C)C(c1nnnn1C1CCCC1)N(C)C1CCCCC1 (centres undefined)	i	1	·	·
Cn1c(=O)c2ccccc2n(Cc2cccc(F)c2)c1=O	i	1	·	·
CC(C)c1nc(SCC(=O)N2CCCCCC2)c2c(=O)n(C)c(=O)n(C)c2n1	i	17*	i	i	CHO-K1 ctr=6.8*;KCNQ1 sel pot=-11;KCNQ2 pot confirm=54*;Kir21 spec=-20;KCNQ2 W236L MoA=i
CCSc1nc2cc(OC)c(OC)cc2c(=O)n1CC	i	·	·	·
COc1ccc(-n2cccc2C=O)cc1	i	0.01	·	·
CC(NC(=O)C1CCCCC1)c1ccc2c(c1)OCCO2 (centres undefined)	i	5.7*	i	i	CHO-K1 ctr=6.0*;KCNQ1 sel pot=39*;KCNQ2 pot confirm=8.5*;Kir21 spec=-17;KCNQ2 W236L MoA=i
S=C(NCc1cccs1)Nc1ccccc1	i	0.61	·	·
Clc1ccc(SCc2nc3ccccc3[nH]2)cc1	i	·	·	·
CC(C)NC(=O)NC(=O)CSc1nnc(-c2c[nH]c3ccccc23)o1	i	·	·	·
CCc1nnc(NC(=O)C2CCCCN2S(=O)(=O)c2ccccc2)s1 (centres undefined)	i	·	·	·
COc1ccccc1C(=O)Nn1c(C2CCC2)nc2ccccc2c1=O	i	·	·	·
S=C(Nc1ccc(Oc2ccccc2)cc1)Nc1cccnc1	i	18*	i	i	CHO-K1 ctr=8.9*;KCNQ1 sel pot=-4;KCNQ2 pot confirm=83*;Kir21 spec=-29;KCNQ2 W236L MoA=4.7%*
O=C(Cc1ccccc1)N/N=C/c1cc(Br)cc(Br)c1O	i	7*	i	i	CHO-K1 ctr=4.9*;KCNQ1 sel pot=-25;KCNQ2 pot confirm=-9;Kir21 spec=-36;KCNQ2 W236L MoA=i
CCCn1c(SCC(=O)NC(C)(C)C)nnc1-c1ccco1	i	0.67	·	·
Cc1cccc(NC(=O)CSc2nnc(C)c(C)n2)c1	i	2.1	·	·
O=C(CC1C(=O)NCCN1Cc1ccccc1C(F)(F)F)NCCn1cccn1 (centres undefined)	i	0.43	·	·
CC1CN(C(=O)c2c(Br)cnn2C)CC(C)O1 (centres undefined)	i	·	·	·
O=S(=O)(Nc1ccc2ccccc2n1)c1ccccc1	i	2.1	·	·
O=C(Nc1cccc(Cl)c1)N(CCN1CCOCC1)Cc1ccccc1F	i	·	·	·
CCSC(=S)c1c(C)[nH]n(-c2ccccc2)c1=O	i	7*	i	222%*	CHO-K1 ctr=-21;KCNQ1 sel pot=-9;KCNQ2 pot confirm=-4;Kir21 spec=-28;KCNQ2 W236L MoA=i
NC(=O)c1cc2cc(Cl)ccc2oc1=Nc1cccc(C(F)(F)F)c1	i	0.11	·	·
Cc1cc(C)c2nc(N(CCCN(C)C)C(=O)c3ccc4c(c3)OCCO4)sc2c1	-5.8*	-5.8	50%*	i
Cc1cc(=O)[nH]c(SCC(=O)N2CCCCC2)n1	i	·	·	·
COC(=O)N1C(=O)[C@@](c2ccccc2)(C2CCCCC2)N1C(=O)OC	i	·	·	·
O=C(Nc1nc(-c2ccccc2)c(-c2ccccc2)o1)c1ccc(F)cc1	i	4.2	i	150%*
CCc1ccc(NC(=O)C(=O)NNC(=O)c2cccc(OC)c2)cc1	i	6.4*	i	196%*	CHO-K1 ctr=5.0*;KCNQ1 sel pot=-13;KCNQ2 pot confirm=4.9*;Kir21 spec=-21;KCNQ2 W236L MoA=i
